From PubChem BioAssay (EPA / NIEHS) come the findings set out here.

Results filed as inconclusive are left out. Active and inactive are the calls of the source. The calls were made as follows: active = hit-call score of the fitted dose curve at least 0.9, where 1 is the maximum; inconclusive = response in the unintended direction; inactive = score below 0.9.

Read-out in this assay: ABC Transporter (ABCB11), ABCB11 (gene 8647)
The assay is described as follows: CLD_ABCB11_48hr: CellzDirect (CLD) Gene Expression Assay for ABC Transporter (ABCB11) at 48 hours (AID 2283697). The procedure:
CLD_48hr is a cell-based, multiplexed-readout assay that uses hepatocyte, a human liver primary cell, with measurements taken at 48 hours after chemical dosing in a 96-well plate.CLD_ABCB11_48hr is one of 16 assay component(s) measured or calculated from the CLD_48hr assay. It is designed to make measurements of mRNA induction, a form of inducible reporter, as detected with chemiluminescence signals by Quantitative Nuclease Protection Assay (qNPA) technology.Data from the assay component CLD_ABCB11_48hr was analyzed at the endpoint, CLD_ABCB11_48hr, in the positive analysis fitting direction relative to DMSO as the negative control and baseline of activity. Using a type of inducible reporter, gain-of-signal activity can be used to understand changes in the reporter gene as they relate to the gene ABCB11. Furthermore, this assay endpoint can be referred to as a primary readout. To generalize the intended target to other relatable targets, this assay endpoint is annotated to the transporter intended target family, where subfamily is ABC transporter.
Human hepatocyte cultures were treated daily for two consecutive days with fresh dosing solutions containing appropriate concentrations of the 320 ToxCast chemicals (chemical identities were blinded to CellzDirect and other ToxCast collaborators), vehicle control (0.2% DMSO), and positive control inducers as summarized in Table 1. Due to the large number of treatment groups and chemicals examined, the ToxCast chemicals were divided into two groups (spanning two independent cultures of hepatocytes from separate donor preparations (Hu778: ToxCast plates 1 and 2; Hu776: ToxCast plates 3 and 4). Each preparation of human hepatocyte cultures was treated with respective vehicle control, medium only control, set of six positive controls/reference chemicals for the five hepatic receptor pathways, and a subset of eight of the ToxCast chemicals (indoxacarb, pyrithiobac-sodium, norflurazon, cyhalofop-butyl, methomyl, thiram, acetochlor, and propiconazole). These replicate data, coupled with internal replicates designed within the blinded ToxCast chemical library, provided additional data to evaluate interindividual differences between hepatocyte preparations and their potential impact on chemical profiles.Cell morphology and integrity were evaluated using phase-contrast microscopy as an indicator of hepatocyte cell health (Tyson & Green, 1987). Cultures for each treatment group (i.e., media, vehicle [0.2% DMSO], positive control inducers [multiple concentrations], and the ToxCast chemicals [multiple concentrations]) were observed and cell morphology was assessed relative to vehicle control cultures at each harvest time point (0, 6, 24, or 48 h). […] Images were evaluated at the conclusion of the study to assess changes in cell integrity and account for the effects of chemical exposure on uncharacteristic changes in concentration-dependent gene expression profiles. The results from these determinations of apparent cytotoxicity were annotated (yes/no) alongside the corresponding qNPA data for reference.At the conclusion of each treatment period, hepatocyte cultures (96-well) were washed with 1 volume of HBSS, lysed by addition of 25 ul ArrayPlate lysis buffer (HTG, Tucson, AZ), and 70 ul/well of Denaturation Oil, denatured by incubation at 95C for 10 min, and frozen at approximately -70C until analysis by nuclease protection assay (qNPA) (Roberts et al., 2007). For qNPA analysis, cell lysates were thawed at 50C for approximately 30 min, qNPA probes were added, and samples were incubated at 95C for 10 min to begin the detection process by denaturing the target RNA, dissociating the duplexes and secondary structure hybridization. At the conclusion of the hybridization period, S1 nuclease reagent was added to each sample to digest all nonprotected nucleotides at 50C for 60-90 min. […]
On to `COCC(C)N(C(=O)CCl)c1c(C)csc1C` (stereo not given), for which the molecule was classed as inactive. The result for `OC(c1ccc(Cl)cc1)(c1ccc(Cl)cc1)C(Cl)(Cl)Cl` reads “inactive”; that for `N#CN=C1SCCN1Cc1ccc(Cl)nc1`, “inactive”; that for `O=C(O)c1c(Cl)ccc2cc(Cl)cnc12`, “inactive”. Turning to `C=C(C)CN(CC)c1c([N+](=O)[O-])cc(C(F)(F)F)cc1[N+](=O)[O-]`, the result was inactive.

For the molecule `COc1ccc(-c2ccccc2)cc1NNC(=O)OC(C)C`, the result was inactive. On to `COP(=S)(OC)SCn1nnc2ccccc2c1=O`, for which the molecule was called inactive. `COC(=O)NC(=S)Nc1ccccc1NC(=S)NC(=O)OC`: the molecule was classed as inactive.

For `COP(=O)(OC)O/C(C)=C/C(=O)N(C)C`, the result was inactive. `CO/N=C(/C1=NOCCO1)c1ccccc1Oc1ncnc(Oc2ccccc2Cl)c1F`: the molecule was classed as inactive. Under `COc1cc(OC)nc(NC(=O)NS(=O)(=O)c2ncccc2OCC(F)(F)F)n1` stands “inactive”; under `CCOc1nc(C(Cl)(Cl)Cl)ns1`, “inactive”.

As for `Clc1nc(Cl)nc(Nc2ccccc2Cl)n1`, the outcome was inactive. As to `COC(=O)NS(=O)(=O)c1ccc(N)cc1`, the call was inactive. The result for `COCc1cnc(C2=NC(C)(C(C)C)C(=O)N2)c(C(=O)O)c1` (stereo not given) reads “inactive”; that for `O=C1C2CC=CCC2C(=O)N1SC(Cl)(Cl)Cl` (stereo not given), “inactive”. As for `CS(=O)(=O)c1ccc(C(=O)C2C(=O)CCCC2=O)c([N+](=O)[O-])c1`, the call was inactive. Regarding `CCNC(=O)NC(=O)C(C#N)=NOC`, the molecule was called inactive.

Regarding `O=P(O)(O)CCCl`, the call was inactive.

Take `O=c1n(Cl)c(=O)n(Cl)c(=O)n1Cl`: the molecule was classed as inactive. On to `CCCC(=NOCC)C1=C(O)CC(CC(C)SCC)CC1=O` (stereo not given), for which the molecule was classed as inactive. The result for `CC(C)C1(C)N=C(c2ncccc2C(=O)O)NC1=O` (stereo not given) reads “inactive”. Under `Cc1nc(N(C)C)nc(OC(=O)N(C)C)c1C` stands “inactive”; under `CCOP(=O)(OCC)Oc1nc(Cl)c(Cl)cc1Cl`, “inactive”.

With `Nc1c(Cl)c(F)nc(OCC(=O)O)c1Cl`, the outcome was inactive.
